Source: PubChem BioAssay (NCI)
Values joined by “and” are separate entries in the source; they are usually repeats but may differ in a detail not shown here. Equal entries are not always repeated. The panel holds about 83,000 compounds, 20% with a hit somewhere; the sample as a whole holds those more often.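 In brief: 96-well plates, 48 h treatment, single concentration, percent growth endpoint.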 Active and inactive are the calls of the source. The calls were made as follows: active = growth percent below 10; inactive = the rest.

Legend:
Assay in all cases: NCI-60 one-dose screen, 48 h (100 = growth as untreated, 0 = no growth, -100 = all killed)
Settings in all cases: 10 µM unless noted
[1] = system: NCI-H23 lung
[2] = system: NCI-H226 lung
[3] = system: NCI-H322M lung
[4] = system: HOP-62 NSCLC
[5] = system: NCI-H460 lung
[6] = system: HOP-92 NSCLC
[7] = system: NCI-H522 lung
[8] = system: A549/ATCC NSCLC
[9] = system: 786-0 renal
[10] = system: COLO 205 colon
[11] = system: DU-145 prostate
[12] = system: K-562 leukemia
[13] = system: MALME-3M melanoma
[14] = system: MDA-MB-231 breast
[15] = system: RXF 393 renal
[16] = system: SF-268 CNS
[17] = system: SF-295 CNS
[18] = system: SF-539 CNS
[19] = system: UACC-257 melanoma
[20] = system: M14 melanoma

Row | Structure (SMILES) | growth [1] | growth [2] | growth [3] | growth [4] | growth [5] | growth [6] | growth [7] | growth [8] | growth [9] | growth [10] | growth [11] | growth [12] | growth [13] | growth [14] | growth [15] | growth [16] | growth [17] | growth [18] | growth [19] | growth [20]
1 | CC1(CO)CCCC1NCCNC1CCCC1(C)CO (centres undefined) | 109% (inactive) and 107% (inactive) | 99.5% (inactive) and 102% (inactive) | 139% (inactive) and 98.2% (inactive) | 109% (inactive) and 100% (inactive) | 104% (inactive) and 112% (inactive) | 82.8% (inactive) and 101% (inactive) | 94.3% (inactive) | 105% (inactive) and 104% (inactive) | 101% (inactive) and 102% (inactive) | 114% (inactive) and 103% (inactive) | 120% (inactive) and 88.9% (inactive) | 110% (inactive) and 99% (inactive) | 116% (inactive) and 103% (inactive) | 92.2% (inactive) and 113% (inactive) | 109% (inactive) and 119% (inactive) | 115% (inactive) and 105% (inactive) | 94.9% (inactive) and 105% (inactive) | 103% (inactive) and 105% (inactive) | 100% (inactive) | 
2 | O=C(Nc1ccccc1)OCC(CN1CCCCC1)OC(=O)Nc1ccccc1 (centres undefined) | 78.4% (inactive) and 103% (inactive) | 96.6% (inactive) and 89.9% (inactive) | 81% (inactive) and 92.2% (inactive) | 83.6% (inactive) and 110% (inactive) | 106% (inactive) and 105% (inactive) | 76.4% (inactive) | 103% (inactive) | 94.1% (inactive) and 94.4% (inactive) | 64% (inactive) and 101% (inactive) | 98% (inactive) | 107% (inactive) | 89% (inactive) | 90.8% (inactive) and 109% (inactive) | 30.7% (inactive) and 79.2% (inactive) | 60% (inactive) and 86.8% (inactive) | 79.2% (inactive) and 94.7% (inactive) | 96.5% (inactive) and 97.9% (inactive) | 87.5% (inactive) and 96.2% (inactive) | 93.7% (inactive) and 93.2% (inactive) | 86.6% (inactive) and 108% (inactive)
3 | COc1ccc(CCn2cnn3c(=O)c4ccccc4nc3c2=O)cc1OC | 97.6% (inactive) and 114% (inactive) | 94.7% (inactive) and 97% (inactive) | 103% (inactive) and 110% (inactive) | 112% (inactive) and 104% (inactive) | 105% (inactive) and 118% (inactive) | 93.6% (inactive) and 88.7% (inactive) | 112% (inactive) and 97.6% (inactive) | 104% (inactive) and 106% (inactive) | 95.2% (inactive) and 108% (inactive) | 104% (inactive) and 117% (inactive) | 98.2% (inactive) and 117% (inactive) | 99.9% (inactive) and 102% (inactive) | 114% (inactive) | 110% (inactive) and 101% (inactive) | 103% (inactive) and 115% (inactive) | 93.8% (inactive) and 108% (inactive) | 111% (inactive) | 101% (inactive) and 97.4% (inactive) | 101% (inactive) and 112% (inactive) | 94% (inactive) and 106% (inactive)
4 | CCOP(C)(=O)/C(Cc1ccc(OC)c(OC)c1)=N\O (centres undefined) | 97.1% (inactive) | 96% (inactive) | 90.5% (inactive) | 98.7% (inactive) | 105% (inactive) | 100% (inactive) | 102% (inactive) | 108% (inactive) | 103% (inactive) | 112% (inactive) | 116% (inactive) | 101% (inactive) | 98.5% (inactive) | 109% (inactive) | 113% (inactive) | 102% (inactive) | 100% (inactive) | 100% (inactive) | 113% (inactive) | 108% (inactive)
5 | CC(C)(C)OC(=O)c1ccc(NCc2cc(O)ccc2O)cc1 | 59.5% (inactive) | 9.37% (active) | 84.1% (inactive) | 45.1% (inactive) | 53.4% (inactive) | 17.5% (inactive) | -78.4% (active) | 40.9% (inactive) | -72.7% (active) | 10.8% (inactive) | 57% (inactive) | 3.17% (active) | -40.2% (active) | -38.2% (active) | -68.3% (active) | 16.5% (inactive) | 78.4% (inactive) | -70.1% (active) | -6.29% (active) | 44.5% (inactive)
6 | CC1OS(=O)OC1C (centres undefined) | 101% (inactive) and 95.8% (inactive) | 103% (inactive) and 101% (inactive) | 108% (inactive) and 94% (inactive) | 101% (inactive) and 105% (inactive) | 104% (inactive) and 102% (inactive) | 114% (inactive) and 96.3% (inactive) | 68.9% (inactive) and 94.9% (inactive) | 97.9% (inactive) and 104% (inactive) | 103% (inactive) and 105% (inactive) | 112% (inactive) and 102% (inactive) | 113% (inactive) and 102% (inactive) | 82.6% (inactive) and 110% (inactive) | 107% (inactive) and 91% (inactive) | 109% (inactive) | 99.4% (inactive) and 104% (inactive) | 110% (inactive) | 100% (inactive) | 97.4% (inactive) and 99.1% (inactive) | 99.8% (inactive) and 94.2% (inactive) | 99.1% (inactive) and 102% (inactive)
7 | Oc1ccc(O)c(-c2ccccc2)c1 | 63.1% (inactive) | 54.9% (inactive) | 42.9% (inactive) | 46.6% (inactive) | 19.7% (inactive) | 85.8% (inactive) | -68.3% (active) | 66.1% (inactive) | 65.6% (inactive) | 85.9% (inactive) | 77.6% (inactive) | 30.4% (inactive) | 84.6% (inactive) | 66% (inactive) | 73.8% (inactive) | 53.7% (inactive) | 17.7% (inactive) | 46.3% (inactive) | 88.4% (inactive) | 65.9% (inactive)
8 | CCOC(=O)c1csc(N)n1 | 105% (inactive) and 102% (inactive) | 102% (inactive) and 105% (inactive) | 87.1% (inactive) and 101% (inactive) | 103% (inactive) and 96.9% (inactive) | 105% (inactive) | 96% (inactive) and 95.7% (inactive) | 88.7% (inactive) | 81.5% (inactive) and 93.8% (inactive) | 101% (inactive) and 100% (inactive) | 129% (inactive) and 108% (inactive) | 105% (inactive) and 104% (inactive) | 101% (inactive) and 102% (inactive) | 112% (inactive) and 108% (inactive) | 107% (inactive) and 98.7% (inactive) | 100% (inactive) | 108% (inactive) and 96.7% (inactive) | 99.8% (inactive) and 92.5% (inactive) | 94.8% (inactive) and 101% (inactive) | 87.3% (inactive) | 118% (inactive) and 98.3% (inactive)
9 | O=S(=O)(O)c1ccc2cc(O)ccc2c1 | 98.3% (inactive) | 98% (inactive) | 99.2% (inactive) | 99.7% (inactive) | 102% (inactive) | 88.8% (inactive) | 90% (inactive) | 111% (inactive) | 104% (inactive) | 103% (inactive) | 112% (inactive) | 103% (inactive) | 101% (inactive) | 108% (inactive) | 109% (inactive) | 106% (inactive) | 110% (inactive) | 102% (inactive) | 105% (inactive) | 103% (inactive)
10 | NNC(=O)Nc1ccccc1 | 100% (inactive) | 95.2% (inactive) | 96.1% (inactive) | 103% (inactive) | 104% (inactive) | 90.8% (inactive) | 107% (inactive) | 113% (inactive) | 99.8% (inactive) | 99.1% (inactive) | 106% (inactive) | 102% (inactive) | 99.6% (inactive) | 91.2% (inactive) | 108% (inactive) | 100% (inactive) | 96.3% (inactive) | 97% (inactive) | 108% (inactive) | 107% (inactive)
